Potency and outcome data for six molecules are collected here from PubChem BioAssay (Tox21).

The nature of assay [1]: qHTS assay to identify aromatase inhibitors - cell viability counter screen (AID 743084).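 Further: cells stimulated with testosterone during compound exposure; nearly all actives have a fitted effect of over 55% in size.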 Further: potency means the concentration at half of the fitted maximal effect.
Assay [2] concerns the target Aryl hydrocarbon receptor (Homo sapiens) (UniProt P35869). Nature of the assay: qHTS assay to identify small molecule that activate the aryl hydrocarbon receptor (AhR) signaling pathway (AID 743085). Further: nearly all actives have a fitted effect of over 15% in size. Further: potency means the concentration at half of the fitted maximal effect.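 On activation: HG2L7.5c1 human HepG2 liver cells with stably integrated DRE-driven firefly reporter; series mostly up to about 70 µM.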 A digest of the protocol: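 24 h compound exposure, 37C, HepG2-derived HG2L7.5c1 cells with DRE-responsive luciferase. Readouts: fluorescence viability, then luminescence at room temperature after 30 min.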
Background: Quantitative high-throughput screening tests each substance at several concentrations.

A short description of assay [3]: qHTS assay to identify small molecule that activate the aryl hydrocarbon receptor (AhR) signaling pathway - cell viability counter screen (AID 743086).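 Further: HepG2 liver cells carrying the AhR DRE luciferase reporter; series mostly up to about 70 µM; nearly all actives have a fitted effect of over 45% in size.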 A digest of the protocol:
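Cytotoxicity counter screen: CellTiter-Fluor signal (30 min, 37 C) in 4000 HepG2 cells/well carrying the DRE-luciferase reporter, following 24 h compound exposure at 37 C.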

The nature of assay [4]: qHTS assay to identify small molecule antagonists of the peroxisome proliferator-activated receptor gamma (PPARg) signaling pathway - cell viability counter screen (AID 743194). Further: nearly all actives have a fitted effect of over 55% in size. The method in brief: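 Viability was measured as CellTiter-Glo luminescence in GeneBLAzer PPARg UAS-bla HEK293H cells. These cells had been exposed 17 h at 37 C to compounds together with rosiglitazone at 50 nM final, with the beta-lactamase readout taken in the same wells.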

Assay [5] in a line: qHTS assay for small molecule agonists of the antioxidant response element (ARE) signaling pathway (AID 743202; active means well fitted activation curve with a large enough effect in the signal ratio in the repeat runs, not every such curve was filed as active; the % refers to the signal ratio). A digest of the protocol:
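Beta-lactamase reporter activity, read as fluorescence intensity, reflects ARE/Nrf2 pathway induction in HepG2 cells after 16 h compound exposure at 37 C; substrate loading was 2 h at room temperature.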

Assay [6] can be described thus: qHTS assay for small molecule agonists of the antioxidant response element (ARE) signaling pathway - cell viability counter screen (AID 743203; calls by dose curve; further: nearly all actives have a fitted effect of over 55% in size; further: potency means the concentration at half of the fitted maximal effect). The method in brief: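 ATP content via CellTiter-Glo luminescence served as the viability measure. Cells: ARE-bla HepG2, 2,000 per well. Exposure: 16 hrs, 37C/5% CO2.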
A short description of assay [7]: qHTS assay for small molecule activators of the heat shock response signaling pathway - cell viability counter screen (AID 743209). Further: nearly all actives have a fitted effect of over 50% in size. The method in brief: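 Compounds dissolved in DMSO were added to overnight-plated HSE-bla HeLa cells and left 5 h at 37 C. Cell viability was quantified by luminescence using CellTiter-Glo.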
Assay [8] is described as follows: qHTS assay for small molecule activators of the heat shock response signaling pathway (AID 743210; active means well fitted activation curve with a large enough effect in the signal ratio in the repeat runs, with a control signal flat, not every such curve was filed as active; the % refers to the signal ratio;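 further: HeLa cells with beta-lactamase reporter driven by heat shock elements; series mostly up to about 63 µM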). A digest of the protocol:
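Fluorescence from a cleaved B/G FRET substrate (2.5 h, room temp) reports HSE-driven beta-lactamase in HeLa cells treated 5 h at 37 C with DMSO-dissolved compounds.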

Assay [9] can be described thus: qHTS assay to identify small molecule agonists of the peroxisome proliferator-activated receptor delta (PPARd) signaling pathway - cell viability counter screen (AID 743211). Further: nearly all actives have a fitted effect of over 55% in size. Further: potency means the concentration at half of the fitted maximal effect. A digest of the protocol:
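Luminescent ATP viability assay (CellTiter-Glo, 30 min RT) in UAS-bla HEK293H cells carrying the PPAR delta reporter construct, 3000 cells/well, after a 17 h compound treatment at 37 C.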

Assay [10] addresses Peroxisome proliferator-activated receptor delta (Homo sapiens) (UniProt Q03181). Kind of assay: qHTS assay to identify small molecule agonists of the peroxisome proliferator-activated receptor delta (PPARd) signaling pathway (AID 743212; calls by dose curve). A digest of the protocol:
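Steps: seed PPARd-bla HEK293H cells; incubate 5 h, 37 C, 5% CO2; add compounds in DMSO; incubate, 37 C; add LiveBLAzer B/G FRET substrate; hold 2 h at room temperature; measure fluorescence.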

Assay [11] is described as follows: qHTS assay to identify small molecule antagonists of the peroxisome proliferator-activated receptor delta (PPARd) signaling pathway - cell viability counter screen (AID 743213). Further: nearly all actives have a fitted effect of over 50% in size. Further: potency means the concentration at half of the fitted maximal effect. The method in brief:
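Luminescence from CellTiter-Glo, added after the bla read and incubated 30 min at room temperature, gives viability of HEK293H PPARd-bla cells exposed to compounds for 17 h at 37 C with 300 nM L165041.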

Assay [12] concerns the target Peroxisome proliferator-activated receptor delta (Homo sapiens) (UniProt Q03181). Kind of assay: qHTS assay to identify small molecule antagonists of the peroxisome proliferator-activated receptor delta (PPARd) signaling pathway (AID 743215; active means well fitted inhibition curve with a large enough effect in the signal ratio in the repeat runs, not every such curve was filed as active; the % refers to the signal ratio;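 further: cells stimulated with agonist L165041 at 300 nM final during compound exposure; series mostly up to about 62 µM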). A digest of the protocol:
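Here, a reporter line (HEK293H, beta-lactamase under a UAS) measures PPARd signaling. Compounds are tested against agonist L165041 at 300 nM final concentration over 17 h at 37 C, with fluorescence read after substrate.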

Assay [13] is described as follows: qHTS assay to identify small molecule agonists of the farnesoid-X-receptor (FXR) signaling pathway - cell viability counter screen (AID 743218). Further: nearly all actives have a fitted effect of over 45% in size. Further: potency means the concentration at half of the fitted maximal effect. The method in brief:
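Quantitative HTS counter screen measuring ATP-based viability via CellTiter-Glo luminescence in HEK 293T cells carrying a UAS-driven beta-lactamase reporter, after 16 h compound exposure at 37 C.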

Assay [14] in a line: qHTS assay to identify small molecule antagonists of the farnesoid-X-receptor (FXR) signaling pathway - cell viability counter screen (AID 743221; active means well fitted cell-killing curve with a large enough effect in the repeat runs, not every such curve was filed as active; further: nearly all actives have a fitted effect of over 50% in size; further: potency means the concentration at half of the fitted maximal effect). The method in brief: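 In GeneBLAzer FXR-UAS-bla HEK 293T cells stimulated with 50 uM chenodeoxycholic acid (final), compounds acted for 16 h at 37 C. Viability was assessed afterwards by CellTiter-Glo luminescence.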
Assay [15] has as its target Vitamin D3 receptor (Homo sapiens) (UniProt P11473). Nature of the assay: qHTS assay to identify small molecule agonists of the vitamin D receptor (VDR) signaling pathway (AID 743222; calls by dose curve). A digest of the protocol: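 Tox21 cell reporter format: VDR-bla line, 16 h compound exposure in 5% CO2 at 37C, then fluorescence intensity after 2 h with LiveBLAzer B/G FRET substrate.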

For assay [16] the target is unchanged. Kind of assay: qHTS assay to identify small molecule antagonists of the vitamin D receptor (VDR) signaling pathway (AID 743223; active means well fitted inhibition curve with a large enough effect in the signal ratio in the repeat runs, not every such curve was filed as active; the % refers to the signal ratio). A digest of the protocol: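 Agonist 1alpha,25-dihydroxyvitamin D3 (3 nM in well) was added with each compound to VDR-bla cells preincubated 4 h. Cells stood 16 h at 37C, then FRET substrate 2 h at room temperature; fluorescence intensity recorded.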

The target of assay [17] is Peroxisome proliferator-activated receptor gamma (Homo sapiens) (UniProt P37231). Kind of assay: qHTS assay to identify small molecule agonists of the peroxisome proliferator-activated receptor gamma (PPARg) signaling pathway (AID 743094; active means well fitted activation curve with a large enough effect in the signal ratio in the repeat runs, not every such curve was filed as active; the % refers to the signal ratio). A digest of the protocol: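 Agonism was assessed in a beta-lactamase reporter system, HEK293H cells with a stably integrated UAS-bla construct under PPARg control; the 17 h treatment at 37C preceded a 1 h room-temperature FRET substrate read.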

For assay [18] the target is unchanged. Nature of the assay: qHTS assay to identify small molecule antagonists of the peroxisome proliferator-activated receptor gamma (PPARg) signaling pathway (AID 743191; calls by dose curve; further: series mostly up to about 63 µM; nearly all actives have a fitted effect of over 30% in size). A digest of the protocol: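 Beta-lactamase reporter under UAS control in HEK293H PPARg-bla cells; compound treatment 17 h at 37C. Read-out: fluorescence intensity after 1 h room-temperature incubation with LiveBLAzer B/G FRET substrate.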

The target of assay [19] is Bile acid receptor (Homo sapiens) (UniProt Q96RI1). Kind of assay: qHTS assay to identify small molecule antagonists of the farnesoid-X-receptor (FXR) signaling pathway (AID 743217; active means well fitted inhibition curve with a large enough effect in the signal ratio in the repeat runs, not every such curve was filed as active; the % refers to the signal ratio). The method in brief:
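Test compounds are pin-transferred onto FXR-bla HEK 293T cells, then chenodeoxycholic acid is added at 50 uM final. After 16 h at 37 °C, LiveBLAzer B/G substrate is applied for 2 h at room temperature and fluorescence read.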

The target is the same in assay [20]. Kind of assay: qHTS assay to identify small molecule agonists of the farnesoid-X-receptor (FXR) signaling pathway (AID 743220; active means well fitted activation curve with a large enough effect in the signal ratio in the repeat runs, not every such curve was filed as active; the % refers to the signal ratio). A digest of the protocol: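 FXR-UAS-bla HEK 293T cells carrying a UAS-driven beta-lactamase reporter were plated for 5 h at 37C/5% CO2, then exposed to DMSO-dissolved Tox21 10K compounds for 16 h at 37C. A LiveBLAzer B/G FRET substrate was loaded for 2 h at room temperature before fluorescence reading.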

“And” between values parts separate entries of the source, which are not always exact repeats. Identical values can stand only once. Results filed as inconclusive are left out. The source holds several records for some structures; these can differ, active in one and inactive in another. The source made the active and inactive calls. Unless noted, the call rests on the fitted dose curve; in most records, active means well fitted curve in the direction sought with a large enough effect in the repeat runs; inconclusive means weak or mixed curves; inactive means no such curve, though single readings can be large; an effect the other way counts as inactive or inconclusive.

Chain of Bile acid receptor (Homo sapiens) (Q96RI1 whole entry, looked up): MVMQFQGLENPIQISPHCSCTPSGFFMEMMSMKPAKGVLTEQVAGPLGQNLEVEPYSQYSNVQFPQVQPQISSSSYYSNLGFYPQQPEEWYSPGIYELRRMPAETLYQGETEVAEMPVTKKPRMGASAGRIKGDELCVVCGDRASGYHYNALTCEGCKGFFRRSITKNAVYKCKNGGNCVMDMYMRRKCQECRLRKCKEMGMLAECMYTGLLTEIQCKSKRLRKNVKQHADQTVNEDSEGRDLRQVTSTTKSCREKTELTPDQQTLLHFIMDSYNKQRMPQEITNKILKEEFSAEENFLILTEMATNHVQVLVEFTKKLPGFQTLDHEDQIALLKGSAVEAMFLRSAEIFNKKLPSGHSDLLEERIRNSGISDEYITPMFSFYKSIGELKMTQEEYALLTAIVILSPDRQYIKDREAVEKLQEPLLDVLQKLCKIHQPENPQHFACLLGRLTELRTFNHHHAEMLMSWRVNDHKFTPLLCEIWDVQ
Chain of Aryl hydrocarbon receptor (Homo sapiens) (P35869 whole entry, looked up): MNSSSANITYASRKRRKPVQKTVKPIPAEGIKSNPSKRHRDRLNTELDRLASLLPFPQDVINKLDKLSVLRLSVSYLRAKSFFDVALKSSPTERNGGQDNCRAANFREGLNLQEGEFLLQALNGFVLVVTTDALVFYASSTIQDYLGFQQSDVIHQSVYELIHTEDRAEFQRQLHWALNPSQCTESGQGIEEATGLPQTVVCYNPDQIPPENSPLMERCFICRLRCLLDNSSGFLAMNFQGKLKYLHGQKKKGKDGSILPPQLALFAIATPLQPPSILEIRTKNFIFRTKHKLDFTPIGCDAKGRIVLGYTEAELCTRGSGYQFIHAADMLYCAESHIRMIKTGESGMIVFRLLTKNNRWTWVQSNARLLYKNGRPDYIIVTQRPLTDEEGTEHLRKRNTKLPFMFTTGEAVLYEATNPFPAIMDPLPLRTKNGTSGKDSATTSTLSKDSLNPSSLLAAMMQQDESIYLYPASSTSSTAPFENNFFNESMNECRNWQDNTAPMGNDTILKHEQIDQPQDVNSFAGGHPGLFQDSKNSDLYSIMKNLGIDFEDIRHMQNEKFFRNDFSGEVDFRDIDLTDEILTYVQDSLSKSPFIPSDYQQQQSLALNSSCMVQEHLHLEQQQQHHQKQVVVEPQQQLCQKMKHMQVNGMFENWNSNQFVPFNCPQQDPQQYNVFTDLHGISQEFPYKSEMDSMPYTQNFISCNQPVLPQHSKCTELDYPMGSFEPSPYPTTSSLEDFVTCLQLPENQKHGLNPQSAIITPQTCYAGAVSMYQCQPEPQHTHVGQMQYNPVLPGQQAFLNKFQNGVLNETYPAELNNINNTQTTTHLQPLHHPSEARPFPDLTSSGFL
Chain of Vitamin D3 receptor (Homo sapiens) (P11473 whole entry, looked up): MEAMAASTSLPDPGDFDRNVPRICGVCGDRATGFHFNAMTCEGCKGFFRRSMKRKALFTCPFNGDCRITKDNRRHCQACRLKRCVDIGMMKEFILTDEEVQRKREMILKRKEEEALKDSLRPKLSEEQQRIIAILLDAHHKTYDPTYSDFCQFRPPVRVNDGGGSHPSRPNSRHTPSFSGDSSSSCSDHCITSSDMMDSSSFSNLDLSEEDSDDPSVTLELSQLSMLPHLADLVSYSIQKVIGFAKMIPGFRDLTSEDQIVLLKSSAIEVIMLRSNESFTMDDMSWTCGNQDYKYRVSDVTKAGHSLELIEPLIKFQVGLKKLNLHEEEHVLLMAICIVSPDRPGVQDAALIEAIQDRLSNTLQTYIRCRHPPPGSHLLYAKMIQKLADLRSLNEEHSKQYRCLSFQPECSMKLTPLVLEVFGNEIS
Chain of Peroxisome proliferator-activated receptor delta (Homo sapiens) (Q03181 whole entry, looked up): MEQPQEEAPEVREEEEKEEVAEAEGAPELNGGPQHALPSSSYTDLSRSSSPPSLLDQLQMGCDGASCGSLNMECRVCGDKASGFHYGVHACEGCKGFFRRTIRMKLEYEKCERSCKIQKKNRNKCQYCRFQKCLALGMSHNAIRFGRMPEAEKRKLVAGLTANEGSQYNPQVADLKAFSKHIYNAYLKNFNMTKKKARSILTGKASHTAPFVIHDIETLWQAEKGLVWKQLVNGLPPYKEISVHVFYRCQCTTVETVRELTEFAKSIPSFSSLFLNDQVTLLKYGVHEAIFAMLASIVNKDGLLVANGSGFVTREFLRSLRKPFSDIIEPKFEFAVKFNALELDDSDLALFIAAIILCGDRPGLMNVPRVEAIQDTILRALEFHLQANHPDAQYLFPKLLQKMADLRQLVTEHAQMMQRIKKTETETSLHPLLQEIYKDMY
Chain of Peroxisome proliferator-activated receptor gamma (Homo sapiens) (P37231 whole entry, looked up): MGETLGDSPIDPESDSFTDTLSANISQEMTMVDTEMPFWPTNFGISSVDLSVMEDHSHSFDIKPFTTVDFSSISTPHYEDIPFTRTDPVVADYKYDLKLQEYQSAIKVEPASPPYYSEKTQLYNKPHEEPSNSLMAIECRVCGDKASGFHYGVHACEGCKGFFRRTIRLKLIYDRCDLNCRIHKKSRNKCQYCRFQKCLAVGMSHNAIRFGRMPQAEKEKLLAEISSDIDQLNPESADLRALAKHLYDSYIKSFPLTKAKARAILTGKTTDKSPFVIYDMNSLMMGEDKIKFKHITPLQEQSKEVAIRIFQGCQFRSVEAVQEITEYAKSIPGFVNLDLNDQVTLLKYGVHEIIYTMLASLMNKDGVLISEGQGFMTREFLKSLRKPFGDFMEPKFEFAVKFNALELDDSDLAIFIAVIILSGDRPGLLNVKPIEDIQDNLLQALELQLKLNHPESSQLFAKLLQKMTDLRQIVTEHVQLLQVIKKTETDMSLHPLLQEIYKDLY

Regarding `C1COCCN1`, the Potency entry in assay [1], in [2], in assay [3], in assay [4], in assay [5] and in assay [6] was “inactive” throughout. The Potency result in assay [7], in assay [9], in [11], in assay [13] and in assay [14] was “inactive” throughout. For the same molecule, the molecule was called inactive in assay [8], in assay [10], in [12], in assay [15] and in assay [16].

In the case of `CCC(=O)O[C@H]1[C@H](O[C@@H]2[C@@H](C)[C@H](O[C@H]3C[C@@](C)(OC)[C@@H](O)[C@H](C)O3)[C@@H](C)C(=O)O[C@H](CC)[C@@](C)(O)[C@H](O)[C@@H](C)C(=O)[C@H](C)C[C@@]2(C)O)O[C@H](C)C[C@@H]1N(C)C`, the Potency in assay [1] was 18.1 µM (active); in assay [6], 40.5 µM (active) and inactive; in assay [11], 23 µM (active) and inactive; in assay [13], 32.5 µM (active) and inactive; in assay [14], 32.5 µM (active) and inactive. The Potency entry in assay [2], in assay [4], in [5], in assay [7] and in assay [9] was “inactive” in each case. In addition, the molecule was classed as inactive in [17], in assay [8] and in assay [15].

On to `COc1ccc(-c2coc3cc(O)cc(O)c3c2=O)cc1`, for which the Potency in assay [2] is 9.77 µM (active) and 9.69 µM (active). Moreover, the Potency result in [3], in assay [18], in assay [4], in assay [6], in assay [7] and in assay [9] was “inactive” in each case. Also, the Potency result in [11], in assay [13] and in [14] was “inactive” in each case. Moreover, the outcome in assay [8], in assay [12], in [15] and in assay [16] was inactive.

In the case of `O=C(O)COCCN1CCN(C(c2ccccc2)c2ccc(Cl)cc2)CC1` (configuration not stated), the Potency result in assay [1], in [3], in assay [18], in [4], in assay [6] and in assay [9] was “inactive” each time. The Potency entry in assay [11], in [19], in [13] and in [14] was “inactive” each time. Moreover, the outcome in assay [17], in assay [10], in assay [12], in [20], in assay [15] and in assay [16] was inactive.

Consider `CC(=O)O[C@]1(C(C)=O)CC[C@H]2[C@@H]3C=C(Cl)C4=CC(=O)CC[C@]4(C)[C@H]3CC[C@@]21C`, for which the Potency result in assay [1], in [2], in [3], in [7], in assay [11] and in [13] was “inactive” each time. In assay [14], the Potency result is “inactive”. The call in [8] and in [12] was inactive. Moreover, the Potency in [9] is 48.9 µM (active) and inactive.

As for `c1ccc2cc3ccccc3cc2c1`, the Potency entry in assay [1], in assay [3], in [18], in assay [4], in [5] and in [6] was “inactive” each time. In addition, the Potency result in [7], in assay [9], in [11], in [19], in [13] and in assay [14] was “inactive” each time. For the same molecule, the result in assay [17], in [10], in assay [12], in assay [20], in assay [15] and in assay [16] was inactive.
